From PubChem BioAssay
IDE exosite inh: exo-site inhibitors of human insulin-degrading enzyme; P14735; purified IDE, FL-6b probe fluorescence polarization; hits give low values; z-score at 20 µM; 17,000 tested, 6.3% active; AID 1259349;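 active = z-score of -3 or lower, meaning strong loss of probe binding signal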;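 note: His-tagged human IDE residues 42-1019 made in E. coli with 30 nM FL-6b probe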
The depositor's hits bear a star; ! = a repeat was not active. The entries come from a sample that favours hits as a whole.

SMILES	IDE exosite inh
CCCNC(=O)N1[C@H](CO)[C@@H](c2ccccc2C2=CCCCC2)[C@@H]1C#N	0.58
Cn1cnc(S(=O)(=O)N2CCCCN3[C@H](CO)[C@@H](c4ccc(-c5cccc(F)c5)cc4)[C@@H]3C2)c1	-3.7*
O=C(Nc1ccccc1)N1CCCCN2[C@H](C1)[C@H](c1ccc(C#Cc3cccnc3)cc1)[C@@H]2CO	2.2
O=S(=O)(c1ccccc1)N1CCCCN2[C@@H](CO)[C@@H](c3ccc(C#Cc4ccccc4)cc3)[C@@H]2C1	-5.9*
C[C@@H]1CN([C@@H](C)CO)C(=O)CCCn2cc(nn2)CO[C@@H]1CN(C)S(=O)(=O)c1ccc(-n2cccn2)cc1	-2.3
CCC(=O)N1CC(=O)N2[C@@H](CO)[C@@H](c3ccc(C#Cc4cccc(OC)c4)cc3)[C@@H]2C1	-11*
COc1ccccc1-c1ccc(C2[C@@H]3CN(S(=O)(=O)c4ccc(F)cc4)C[C@H]2N3)cc1 (stereo not given in full)	-3.1*!
CN(C)C(=O)[C@H]1[C@H](CO)[C@H]2Cn3c(cccc3=O)[C@@H]1N2CC1CCOCC1	0.81
COc1ccc(CNC(=O)C[C@H]2C=C[C@@H](NC(=O)c3cccc(F)c3)[C@H](CO)O2)cc1	0.2
COc1ccc2c3c(n(C)c2c1)[C@@H](CO)N(C(=O)Nc1ccc(F)cc1)CC31CN(C(=O)Cc2ccncc2)C1	0.58
O=C(Cc1ccncc1)N1CC(=O)N2[C@H](CO)[C@H](c3ccc(-c4cccc(F)c4)cc3)[C@@H]2C1	-1.5
COC(=O)C[C@@H]1CC[C@@H]2[C@H](COC[C@H](O)CN2S(=O)(=O)c2ccccc2OC)O1	1.1
CCCC#Cc1ccc([C@H]2[C@H](C#N)N(C(=O)CN3CCOCC3)[C@H]2CO)cc1	-0.63
C[C@H](CO)N1C[C@H](C)[C@H](CN(C)C(=O)Nc2cccc(C(F)(F)F)c2)OCc2cn(nn2)CCCC1=O	-0.59
O=C(O)C[C@H]1C[C@@H]2c3cc(NC(=O)Cc4ccncc4)ccc3O[C@@H]2[C@@H](CO)O1	0.51
Cc1cccc(-c2ccc(C3[C@@H]4CN(C(=O)Nc5ccc(F)cc5)C[C@H]3N4)cc2)c1 (stereo not given in full)	-0.36
COCC(=O)N1CCCCN2[C@H](CO)[C@@H](c3ccc(-c4ccc(F)cc4)cc3)[C@@H]2C1	1
O=C(Nc1ccc(F)cc1)N1CC(=O)N2[C@H](CO)[C@@H](c3ccc(C#Cc4cccnc4)cc3)[C@H]2C1	-0.58
Cc1cccc(-c2ccc([C@H]3[C@H]4CN(C(=O)c5cccnc5)CC(=O)N4[C@H]3CO)cc2)c1	-2.8
COc1cccc(S(=O)(=O)N2[C@@H]3CNC[C@H]2C3c2ccc(-c3cccc(C)c3)cc2)c1 (stereo not given in full)	-1.5
O=C(C1CCOCC1)N1CC(=O)N2[C@H](CO)[C@H](c3ccc(C#Cc4cccc(F)c4)cc3)[C@@H]2C1	-8.2*
O=C(NC[C@H]1N[C@@H](CO)[C@H]1c1ccc(-c2ccccc2F)cc1)c1ccccn1	-2.5
O=C(c1ccc(F)cc1)N1CC(=O)N2[C@@H](CO)[C@@H](c3ccc(C#CC4CCCCC4)cc3)[C@@H]2C1	5.2
N#C[C@H]1[C@@H](c2ccc(C#CC3CCCC3)cc2)[C@H](CO)N1S(=O)(=O)c1ccccc1	6.2
CC(=O)N1Cc2cc(C(=O)NCC(F)(F)F)nc(-c3cccc(-c4cccnc4)c3)c2[C@H]1CCO	-0.21
SMILES	IDE exosite inh
COc1ccc2c3c(n(C)c2c1)[C@@H](CO)N(C(=O)Nc1ccc(F)cc1)CC31CCN(C(=O)Nc2c(C)noc2C)CC1	0.93
CO[C@@H](CN(C)Cc1ccc(-c2ccccn2)cc1)[C@H](C)CN(C(=O)Nc1ccc(F)cc1)[C@H](C)CO	-0.28
COc1ccccc1-c1ccc2n(c1=O)C[C@@H]1[C@@H](CO)[C@H](C(=O)N3CCOCC3)[C@H]2N1CC1CC1	0.25
CCC(=O)N1CC(=O)N2[C@H](CO)[C@H](c3ccc(C#Cc4cccc(OC)c4)cc3)[C@@H]2C1	-8.7*
CC(C)NC(=O)Nc1ccc2c(c1)C(=O)N(C)[C@H]1CC[C@@H](CC(=O)NCc3ccc(F)cc3)O[C@H]1CO2	0.48
COc1ccc2c3c(n(C)c2c1)[C@H](CO)N(CC1CC1)CC31CCN(C(=O)NC2CCCC2)CC1	-1.2
C[C@H]1CN([C@@H](C)CO)C(=O)CCCn2nncc2CO[C@@H]1CN(C)C(=O)Nc1ccc2c(c1)OCCO2	-1.1
COc1ccc2c3c([nH]c2c1)[C@@H](CO)NCC31CCN(C(=O)Nc2ccccc2F)CC1	0.058
O=C(NC1CCCC1)N1CCCCN2[C@@H](CO)[C@H](c3ccc(/C=C/c4ccccc4)cc3)[C@@H]2C1	-15*
OC[C@@H]1[C@H](c2ccc(C#CC3(O)CCCC3)cc2)[C@@H]2CN(Cc3ccncc3)CCCCN12	2.3
N#C[C@H]1[C@H](c2ccccc2-c2ccccc2F)[C@@H](CO)N1C(=O)C1CCC1	-2.3
COCC(=O)NC[C@@H]1[C@@H](c2ccc(-c3ccccc3)cc2)[C@H](CO)N1C(C)=O	-2.1
CC(C)CC#Cc1ccc([C@@H]2[C@H]3CN(C(=O)c4ccc5c(c4)OCO5)CC(=O)N3[C@H]2CO)cc1	1.9
C/C=C/c1ccccc1[C@H]1[C@@H](CO)N(c2nc(CC)cs2)[C@H]1C#N	1.1
O=C(Nc1ccc(F)cc1)N1CC(=O)N2[C@H](CO)[C@@H](c3ccc(-c4ccccc4)cc3)[C@@H]2C1	-4.8*
COc1cccc(C#Cc2ccc([C@@H]3[C@@H](CO)N4C(=O)CN(C(=O)c5ccccc5)C[C@H]34)cc2)c1	0.1
COCC(=O)N1CCCCN2[C@H](CO)[C@@H](c3ccc(-c4ccc(OC)cc4)cc3)[C@H]2C1	-1.3
CCC(=O)N1CC(=O)N2[C@H](C1)[C@H](c1ccc(C#CCc3ccccc3)cc1)[C@@H]2CO	0.49
C/C=C/c1ccc([C@@H]2[C@@H](CO)N(C(=O)CC)[C@@H]2CN(C)S(C)(=O)=O)cc1	2.1
CC(=O)N1CCCCN2[C@@H](CO)[C@@H](c3ccc(-c4ccccc4)cc3)[C@@H]2C1	-1.8
COc1ccc2c3c(n(C)c2c1)[C@@H](CO)N(C)CC31CN(C(=O)Nc2c(C)noc2C)C1	0.18
C[C@H](O)C#Cc1ccc([C@H]2[C@H](CO)N3CCCCN(S(=O)(=O)Cc4ccccc4)C[C@@H]23)cc1	0.23
O=C(c1cnccn1)N1CC(=O)N2[C@H](CO)[C@H](c3ccc(-c4ccccc4)cc3)[C@@H]2C1	2.8
COc1cccc(S(=O)(=O)N2CCCCN3[C@H](C2)[C@H](c2ccc(-c4cncnc4)cc2)[C@@H]3CO)c1	1.3
COc1ccccc1S(=O)(=O)N(C)C[C@H]1OCc2cn(nn2)CCCC(=O)N([C@H](C)CO)C[C@H]1C	-0.66
SMILES	IDE exosite inh
Cc1ccccc1-c1ccc(C2[C@@H]3CN(Cc4cccnc4)C[C@H]2N3)cc1 (stereo not given in full)	-14*
Cc1ccccc1S(=O)(=O)N1CC(=O)N2[C@H](CO)[C@H](c3ccc(C#CCC4CCCC4)cc3)[C@H]2C1	3.7
CO[C@@H](CN(C)C(=O)c1cnccn1)[C@@H](C)CN([C@@H](C)CO)S(=O)(=O)c1ccccc1	0.68
N#C[C@@H]1[C@H](c2ccc(-c3ccccc3F)cc2)[C@@H](CO)N1C(=O)C1CC1	-0.081
O=C(c1ccncc1)N1CC(=O)N2[C@H](C1)[C@@H](c1ccc(-c3ccccc3)cc1)[C@@H]2CO	-6.8*
COc1ccc2c3c(n(C)c2c1)[C@@H](CO)N(Cc1cccnc1)CC31CCN(C(=O)NC(C)C)CC1	-5.9*
O=C(c1ccccn1)N1CC[C@@H]2[C@H](CO)Nc3ccc(C#Cc4cccnc4)cc3[C@@H]21	-0.57
CC(=O)N1[C@@H](CO)[C@@H](c2ccccc2)[C@@H]1CNC(=O)CN1CCOCC1	0.61
CCC(=O)N1CC2(C1)CN(Cc1cccc(Cl)c1)[C@@H](CO)c1[nH]c3cc(OC)ccc3c12	-3.3*
